# Source: the supplement of paper PMC6555819
# Legend:
# Assay in all cases: PBM binding z-score (relative to random genomic background probes); higher = stronger binding; sequences stand for … in GC…GCGATTGACAGCGTAGAATGAAGG
# [1] = tested on: FXR:RXRa (NR concentration 270 nM, RXRa partner concentration 90 nM)
# Summary of the method: (§1)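 The probes on custom Agilent 4×180K protein-binding microarrays were double-stranded, with 34-nt variable regions bearing direct-repeat seeds, single-nucleotide variants, half-site ablations and random human genomic background sequences. Incubation lasted 1 h with ligand-free nuclear receptor dimers in PBS pH 7.4, 2% milk, 0.02% Triton X-100, 1 mM DTT, 0.2 mg/mL BSA and 0.4 mg/ml salmon testes DNA. Antibodies against each partner (one per run) detected bound dimers, and fluorescence scans were regression-normalized. Binding z-scores take the random background probes as reference.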
# [2] = tested on: LXRa:RXRa (NR concentration 270 nM, RXRa partner concentration 90 nM)
# Summary of the method: as §1
# [3] = tested on: LXRa homodimer (NR concentration 270 nM)
# Summary of the method: as §1
# [4] = tested on: LXRb:RXRa (NR concentration 270 nM, RXRa partner concentration 90 nM)
# Summary of the method: as §1
# [5] = tested on: LXRb homodimer (NR concentration 270 nM)
# Summary of the method: as §1
# [6] = tested on: PPARa:RXRa (NR concentration 270 nM, RXRa partner concentration 90 nM)
# Summary of the method: as §1
# [7] = tested on: PPARg:RXRa (NR concentration 180 nM, RXRa partner concentration 90 nM)
# Summary of the method: as §1
# [8] = tested on: PPARg:RXRa 270nM:90nM, anti-RXR (NR concentration 270 nM, RXRa partner concentration 90 nM)
# Summary of the method: as §1
# [9] = tested on: PPARg:RXRa 30nM:10nM, anti-RXR (NR concentration 30 nM, RXRa partner concentration 10 nM)
# Summary of the method: as §1
# [10] = tested on: PPARg:RXRa 90nM:30nM, anti-RXR (NR concentration 90 nM, RXRa partner concentration 30 nM)
# Summary of the method: as §1
Sequence,PBM binding z-score [1],PBM binding z-score [2],PBM binding z-score [3],PBM binding z-score [4],PBM binding z-score [5],PBM binding z-score [6],PBM binding z-score [7],PBM binding z-score [8],PBM binding z-score [9],PBM binding z-score [10]
TAGCCTAGGCCATTCAGGGGCCAGTATAGAAAGC,-0.487,-0.796,-0.549,-0.624,-0.52,-0.185,0.0353,-0.377,-0.468,-0.511
CAAACTAGGTCAAACGTCAAAGTCGAGCCAACCA,5.56,4.17,1.04,3.16,1.12,6.14,10.8,9.01,8.48,9.75
GCTTGTATATCAAGGTTAAGAAAGACTAAGCTAA,0.268,1.1,-0.0678,0.659,-0.396,1.19,0.639,0.798,0.189,0.527
TCTCGGAGGACACGAAGGTTAGAGCTTTCCAGAG,0.31,-0.0717,-0.684,-0.246,-1.26,0.397,-0.0287,1,2.15,1.58
CCTGACGGGTCAAGGTTATAGCACGGGTGGTACG,4.36,2.88,0.0717,2.21,-0.369,4,2.54,2.92,0.472,1.61
ATCTCCAGGTAACCAAGTTCAGTGAATGCCGAAC,0.454,0.776,1.02,0.753,0.946,0.696,0.227,0.427,0.0617,0.231
ATTACAGGGTCACTAGGCCAGAGTAGGTACGAAT,6.12,4.57,0.484,3.59,1.62,5.94,8.17,6.86,3.45,5.84
CCTACTGGGCCAAATGTCATTGATTCCAATGCTC,0.068,-0.00295,-0.00298,0.307,-0.155,3.42,7,7.26,6.52,7.54
CCTCGGAGGAGAGAAGGTCAGAGCTGTCCGCTTT,0.811,0.874,-0.155,0.734,-0.806,1.62,-0.501,0.307,-0.994,-0.582
GCGACTGGGGCACCAGCAGGTTACCATAACTTAA,-0.545,-0.382,-0.495,0.0821,-1.41,1.05,1.55,1.44,-0.582,0.564
CAAACTAGGTCACCGGAAGGTCCAAGTCCGCATG,4.24,3.41,0.716,2.42,0.547,5.28,8.9,7.31,5.06,7.02
ACTTGCAGGCCAAGGGTCACTCAAGATTAGTCCG,2.94,2.83,0.304,2.98,0.0149,4.99,8.46,7.35,6.52,7.71
ATCTCTAGGTAAGACTCAGTTCACTGAAGAACGC,0.642,0.841,0.58,0.734,0.669,0.739,0.313,0.623,0.222,0.475
CCTACTGGGCCAAGGTCATTGTTCAGTCAAAGCA,2.83,3.04,1.28,2.99,-0.347,4.06,3.84,4.26,1.73,3.71
CGAACTAGGTCAAGGACAATGAATCTCCGCACGC,3.47,2.4,0.0804,1.37,-0.174,4.72,7.83,6.69,4.46,6.15
CGTCAAAGTTCAATTAAGGTAACGTAAAGCACGC,6.45,5.3,3.51,3.7,2.06,4.58,4.09,4.67,1.7,3.44
GCTAGCAGGCCATTTCGGTCACTCAATGACGGGC,-0.325,-0.482,-0.0904,-0.799,-0.792,-0.343,0.224,-0.461,-0.633,-0.697
TAGCCTAGCTCAGATCGGGCCAGTATACGCTATA,-0.961,-1.35,-1.07,-1.25,-1.34,-1.21,-0.0455,-0.972,-0.749,-0.992
ACAGACAGGTGAGTGAAGGTAACTCAACTGGACG,0.515,-0.0792,-0.448,-0.39,-0.735,-0.0249,0.821,0.143,0.0922,-0.0513
CCTTACGGGTAACTGACAGGTTATAGCATTTGGA,0.183,0.937,9.84e-05,0.454,-0.428,0.56,0.319,0.0456,-0.0329,-0.0443
TTACCAAGGTGAAGGTCGATGATCCCTCTGTAGA,1.25,0.976,-0.361,1.1,-0.706,2.27,2.29,3.58,1.74,3.24
CCTAGTTGGTCAAGGTCACTCACGCTATAGGTAC,3.8,3.42,1.94,3.17,0.615,3.67,2.44,3.08,0.743,2.05
TTACCAAGGTGCAGGTCGTTGATCCCTCTGTAGA,0.967,1.17,0.154,0.819,-0.626,0.827,-0.238,0.806,0.416,0.733
ATCTCTAGGTAAACAAGTTCAGTGAATGCCGAAC,0.431,1.06,1.16,0.55,0.583,1.04,0.677,0.774,0.448,0.709
AGAATGATGTTACCAAAGATCAGGGAAACGCTTG,-0.399,0.968,-0.229,-0.18,-0.38,-0.0184,0.652,0.26,0.0901,0.313

Sequence,PBM binding z-score [1],PBM binding z-score [2],PBM binding z-score [3],PBM binding z-score [4],PBM binding z-score [5],PBM binding z-score [6],PBM binding z-score [7],PBM binding z-score [8],PBM binding z-score [9],PBM binding z-score [10]
TCTCGTAGATCAATAGAGGTTAAGAAAGTGCGCT,0.399,3.34,0.504,1.71,-0.598,1.62,-0.218,1.6,2.83,2.12
ATACCAAGGTGATCGTGAGGTCGTGGATACTAAC,1.71,1.27,0.515,1.39,-0.127,2.17,0.846,0.784,-0.103,0.493
GGAACGAGGGCAAGTTGCTAGCAGAGTTTGATGG,0.687,0.359,-0.44,0.0629,-0.392,1.48,0.841,1.04,-0.453,0.0808
CGAACTCGGTCATTGACAGGACAGTGAATAGTAA,1.78,1.2,0.283,0.401,-0.271,1.07,0.725,0.451,-0.134,0.0163
CCTACTGGGCCATCAGGGCATTGATATCAACGTT,-0.583,-0.856,-0.715,-0.817,-0.886,0.0503,1.16,1.68,-0.00697,0.846
CCGACTGGGGCGAGGTTACCATAACGCACAGCCA,0.344,0.809,-0.212,0.84,-0.662,1.49,1.16,1.05,-0.243,0.417
GCTATTAGTTGAAAGGGCAACCGCATGATTCTCG,0.581,0.701,0.377,0.909,-0.00487,2.31,2.89,4.29,2.56,4.39
AGAATGAGGGTAAGATCAGGGAAACAGAATACAT,0.539,0.166,0.147,0.566,0.276,0.918,0.981,0.698,0.455,0.409
GATGCTAGGTCAGGTTGGTCAGCTAACGGGTACG,1.5,1.03,-0.12,0.742,0.041,1.66,0.776,0.805,-0.511,0.0836
ACTTACGGGTCAACGAGTTTATAGCACGCGTATA,6.09,4.46,1.02,4.03,0.714,5.4,5.37,5.02,2.4,4.12
CCGAGTAGGTTATGGGGGATTCAGGCAACGGTGA,1.01,1.49,0.84,3.36,6.87,2.55,2.34,4.36,1.98,3.77
CGTCCAGGGTCAAAGGTCAGTGAAGAGATGACGG,7.97,6.14,1.67,6.18,0.58,7.21,10.5,8.6,7.61,8.6
ACTTACGGGTCATCGAGGTTATAGCACGCGTATA,6.76,4.95,0.924,4.29,0.569,5.8,5.44,5.54,2.13,4.43
CCGACTGGGGCAAATGTTACCATACTCAGTACGA,0.0667,-0.122,0.0319,0.411,-0.698,2.25,4.31,5.16,3.62,5.18
ATATCTAGGTTACATCCGGGTCATTCAGGCTATG,2.52,4.41,1.93,3.04,1.64,4.41,6,5.11,2.4,4.09
CCTTACGGGTCACGAGGTTCTAGCACGACGAGCG,6.53,4.22,-0.19,3.53,0.0881,5.66,6.59,6.31,3.2,5.36
AGAATGAGGTTATTAAGTTCAGGGAATTGCGGTC,2.41,3.29,2.12,1.95,0.228,3.11,1.55,2.1,0.695,1.08
CCTAGTTGGTCAGGAGGTCACACTCCGGATATGA,3.59,3.48,2.22,3.31,0.86,3.98,3.28,4.03,1.65,3.38
GCAGACAGGTGAAAAGCAGGTAACTCAGGGTGGC,-0.224,-0.0671,-0.495,-0.319,-0.696,0.507,0.376,0.014,-0.488,-0.253
GGAACAAGGGCATTCGAGTTGATAGCATGGCGAT,1.63,1.37,0.0326,0.349,-0.333,1.16,0.807,0.531,-0.0599,0.199
AGAACGAGGGCACGTTGAGTTGATAGCAGAGTAG,0.758,0.705,-0.372,0.249,-0.789,2.23,2.19,1.42,0.235,0.958
CCTTACGGGTAAAGGTTATAGCACGGGTGGTACG,1.2,1.69,0.37,1.19,-0.173,3.02,2.95,4.67,2.06,3.73
ATATGTAGGTTACATCCAGGTCATTCAGGCTATG,2.67,4.56,3.72,3.08,0.989,4.38,5.7,4.88,2.67,4.04
TCTCGGAGGACACGAAAGGTCAGGGCTCGACATC,3.31,3.84,3.08,3.5,0.0689,3.95,1.6,2.91,2.57,2.76
